Results from PubChem BioAssay AID651820 (National Center for Advancing Translational Sciences (NCATS), 2012).
Hit rate of the full screen: of about 340,000 compounds, about 12,000 (3.5%) were called active. Another 18% or so got no clear call; they are omitted. The sample as a whole holds a higher share of actives than the screen did. Values without a mark were called inactive. Calls follow the shape of the dose curve; as a rule, active = well fitted inhibition curve with a large enough effect; inconclusive = small, poorly fitted or top-dose-only effect, or another doubt; inactive = no such curve, though single readings can be large or run the other way.

assay: qHTS Assay for Inhibitors of Hepatitis C Virus (HCV); settings: Huh7.5.1 HCVcc-Cre infection, luciferase reporter, 44 h; series mostly up to 41.8 µM; activity change, negative = inhibition: at the top concentration
How it was run: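 HCVcc-Cre virus at an moi near 0.5 was added right after compound to cells cultured 4 h from seeding (1,000 cells/well). Luciferase activity was determined 44 h later, 15 min after substrate addition at RT.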
% is scaled to controls: 0 for no effect and ±100 for the full control effect; potency is read from the fitted curve at half-maximal effect.

SMILES | activity change, negative = inhibition [%] | Potency
CCOc1ccc(NC(=O)CN(C)C(=O)Cc2sc(C)nc2-c2ccc(F)cc2)cc1OCC | -12.3 | 
COCCOC(=O)c1[nH]c2c(c1C)C(=O)CC(c1ccc(OC)cc1)C2 (stereo not given) | -18.2 | 
O=C(CN1C(=O)NC2(CCCCCC2)C1=O)NCc1ccc(F)cc1 | 3.95 | 
Cc1cccc(NC(=O)Cn2c(=O)n(Cc3ccccc3)c(=O)c3c(C)c(C)sc32)c1 |  | 10 µM (active)
CCN(c1ccccc1)S(=O)(=O)c1cc(C(=O)NCc2ccccn2)ccc1C | -17.6 | 
O=C(Nc1cccc(Cl)c1)C1CCCN(c2cnccn2)C1 (stereo not given) | 7 | 
Cc1cc2cc(CNC(=O)c3ccc(S(=O)(=O)N4CCOCC4)cc3)ccc2[nH]1 | -2.6 | 
COCCCn1c(SCC(=O)Nc2oc(C)c3c(C)n[nH]c(=O)c23)nc2sc3c(c2c1=O)CCC3 | 6.64 | 
COc1ccc(S(=O)(=O)NCc2ccc(C(=O)N3CCC4(CC3)OCCO4)cc2)cc1 | 17.5 | 
COCC(=O)N1CCc2ccc(NC(=O)c3ccccc3Cl)cc2C1 | -11.9 | 
COc1cccc(NS(=O)(=O)c2ccc(-c3coc(C)n3)cc2)c1 | -9.58 | 
Cc1cc(NC(=O)c2cc3ccccc3o2)no1 | 0.981 | 
Cn1c(C(=O)NCCN2CCc3ccccc3C2)cc2c(=O)[nH]c3ccccc3c21 | -20.8 | 
CC(=O)Nc1ccc(SC[C@H](Cc2ccccc2)N2CC[C@@H](C)CCC2=O)cc1 | 17.1 | 
CCOc1cc(/C=N/O)cc(Br)c1OC |  | 8.91 µM (active)
O=C(Nc1ccc(N2CCN(C(=O)c3ccccc3)CC2)c(Cl)c1)c1ncn[nH]1 | -21.7 | 
CC(C)(C)c1ccc(SCCc2ccncc2)cc1 |  | 8.91 µM (active)
CN(C(=O)c1cccc(NC(=O)Cc2ccc([N+](=O)[O-])cc2)c1)C1CCC1 |  | 3.16 µM (active)
Cc1ccccc1NC(=O)Cn1c(=O)n(CC2CCCO2)c(=O)c2ccccc21 (stereo not given) | 14.2 | 
CCc1c(Nc2ccccc2C)nc(N)[nH]c1=O | 7.29 | 
CCN(CC)c1ccc(/C=N/NC(=O)CNC(=O)c2cccnc2)cc1 | 5.9 | 
CCN(C(=O)COC(=O)c1sccc1C)c1c(N)n(Cc2ccccc2)c(=O)[nH]c1=O | -7.3 | 
C[C@H]1CN([C@@H](C)CO)C(=O)Cc2cc(NC(=O)Cc3ccccc3)ccc2O[C@H]1CN(C)S(=O)(=O)c1cccs1 | -7.75 | 
CN(C)C(CNC(=O)c1cccc(S(=O)(=O)Nc2ccc(Br)cc2)c1)c1ccco1 (stereo not given) | 10 | 
O=C(NC1C2CC3CC(C2)CC1C3)c1ccc(N2CCNCC2)c([N+](=O)[O-])c1 (stereo not given) | -6.97 | 
NC(=O)C1(Nc2ccccc2Cl)CCCC1 | -11.2 | 
Cc1cc(C(=O)OCC(=O)Nc2ccccc2Cl)c(C)o1 | 22.3 | 
OC(COc1ccc(F)cc1Cl)CN1CCc2ccccc2C1 (stereo not given) | 9.89 | 
COc1ccc(S(=O)(=O)Nc2ccc3oc(C)c(C(C)=O)c3c2)cc1 |  | 7.94 µM (active)
CCN(C(=O)COC(=O)CCOc1cccc(C)c1)c1c(N)n(Cc2ccccc2)c(=O)[nH]c1=O | 23.4 | 
